Results published in PubChem BioAssay AID2685 (National Center for Advancing Translational Sciences (NCATS), 2010).
About 2,100 (0.66%) of roughly 320,000 compounds were called active. Another 53% or so got no clear call; they are omitted. Calls follow the shape of the dose curve; as a rule, active = well fitted inhibition curve with a large enough effect in the signal ratio, with a control signal flat (not every such curve was filed as active); inconclusive = small, poorly fitted or top-dose-only effect, or effect the other way, or a change in a side signal; inactive = flat fitted curve, though single readings scatter; the % refers to the signal ratio. The sample as a whole holds a higher share of actives than the screen did.

Assay: qHTS Assay for Lipid Storage Modulators in Drosophila S3 Cells;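 as to cell number change: cells counted by Cell Tracker Red CMTPX staining in the red channel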
Conditions: BODIPY lipid droplet fluorescence, 18-24 h, cells fed with added oleic acid; cell number change: measured here: cell count max response; series mostly up to 46.1 µM
Procedure, shortened: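 Drosophila S3 cells got compounds at several concentrations plus oleic acid (400 uM solution). Laser-scanning cytometry with 488 nm excitation read lipid droplets at 500-530 nm and cells at 575-640 nm. Percent activity was relative to 20 uM Triacsin C.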
Potency is read from the fitted curve at half-maximal effect.

| SMILES | Potency | cell number change [%] |
| --- | --- | --- |
| O=c1[nH]c2ccccc2nc1Cc1ccc(Cl)cc1 | inactive | 6.67 |
| CNC(=O)COC(=O)c1c2c(nc3ccccc13)CCC2 | inactive | -0.369 |
| Cc1c2cnn(CC(=O)NCc3ccccn3)c(=O)c2c(C)n1Cc1ccccc1 | inactive | -4.61 |
| COc1cccc(NC(=O)c2ccn(C)n2)c1 | inactive | -7.57 |
| COc1ccc(C(=O)CC2SC(N)=NC2=O)cc1 (configuration not stated) | inactive | 30 |
| COc1ccc(-c2cc(C(=O)NC3CCCC3)no2)cc1 | inactive | 6.09 |
| CC(C)CCNC(=O)CN(Cc1ccco1)C(=O)c1snc(C(N)=O)c1N | inactive | 8.95 |
| CC(=O)Nc1ccc(C(=O)OC2CCOC2=O)cc1 (configuration not stated) | inactive | 3.14 |
| CC(CNC(=O)CCC(=O)N1CCOc2ccc(Cl)cc21)c1ccccc1 (configuration not stated) | 0.92 µM (active) | -20.2 |
| Cc1nc(C)c(C(=O)NCc2ccccc2Cl)o1 | 8.2 µM (active) | -27.9 |
| CCc1ccccc1NC(=O)CN(c1ccc(OC)cc1OC)S(=O)(=O)c1ccccc1 | 2.91 µM (active) | -14.4 |
| O=C(COc1ccc([N+](=O)[O-])cc1)N1CCc2ccccc2C1 | inactive | 20 |
| CC[N+]1=C(C)C(C)(C)c2cc(C)ccc21 | 0.231 µM (active) | -16.1 |
| CN(c1ccccc1)S(=O)(=O)c1cccc(NC(=O)CN2CCc3ccccc3C2)c1 | inactive |  |
| Cc1cccc(C)c1OCC(=O)N1CC2(C)CC1CC(C)(C)C2 (configuration not stated) | inactive | 24 |
| COc1ccc(CSc2nncn2C)cc1[N+](=O)[O-] | inactive | -11.4 |
| Cc1cccc(COc2ccc(/C=N/NC(=O)c3nnn(-c4nonc4N)c3C)cc2)c1 | inactive | 11.5 |
| COc1cccc(CNC(=O)Cn2c(=O)n(CCC(=O)N3CCCCC3)c(=O)c3sccc32)c1 | 4.11 µM (active) | -6.85 |
| CCOc1ccc(-n2ccnc(SCC(=O)NC3CCCC3)c2=O)cc1 | inactive |  |
| Cc1ccccc1OCC(=O)Nc1c2c(nn1C(C)(C)C)CS(=O)(=O)C2 | inactive | -4.53 |
| COc1cccc(CNC(=O)CCCNS(=O)(=O)c2cccs2)c1 | inactive | -2.45 |
| CCCCc1cc(=O)oc2cc(OCC(=O)NC(Cc3c[nH]c4ccc(O)cc34)C(=O)O)ccc12 (configuration not stated) | inactive | -11.2 |
| CC(C)(C)[C@H]1CCC(=O)N([C@H](CN=[N+]=[N-])Cc2ccccc2)CC1 | inactive | 22 |
| CC1=C(C#N)C(NC(=O)C2CCCCC2)(C(F)(F)F)C(=O)N1 (configuration not stated) | inactive | 14.5 |

| SMILES | Potency | cell number change [%] |
| --- | --- | --- |
| CC(=O)c1ccc(N2CCN(S(=O)(=O)c3ccc(-c4cc(C)no4)s3)CC2)cc1 | inactive |  |
| CS(=O)(=O)c1ccc2nc(NC(=O)c3cccc(Cl)c3)sc2c1 | inactive | 5.93 |
| COc1cc(C(=O)NC2CCCc3c2cnn3-c2ccccc2F)cc(OC)c1OC (configuration not stated) | 16.4 µM (active) | 22.4 |
| CC1Sc2ccc(S(=O)(=O)NCCc3ccc(S(N)(=O)=O)cc3)cc2NC1=O (configuration not stated) | 2.59 µM (active) | -0.885 |
| O=C1N=C2N(CCN3CCCCC3)c3ccccc3N2/C1=C\c1ccc([N+](=O)[O-])o1 | inactive | 2.09 |
| COc1ccc(CCNC(=O)C2CCN(c3nn4c(=O)cc(C)nc4s3)CC2)cc1OC | inactive |  |
| O=C(NCCCN1CCOCC1)C1(c2ccccc2)CCCC1 | inactive | -15.4 |
| Cc1cc(C)cc(N2CC(C)(C)C2=O)c1 | inactive |  |
| CCCCn1nnnc1SCC(=O)NCc1ccco1 | 23.1 µM (active) | 0.128 |
| CCOC(=O)N1CCC(NC(=O)c2oc3c(F)cccc3c2C)CC1 | inactive | -4.45 |
| CC(O)CCc1nc2ccc(C(=O)O)cc2[nH]1 (configuration not stated) | inactive | 3.44 |
| COc1ccc(N(CC(=O)NC2CC3CCC2C3)S(=O)(=O)c2ccc(C)cc2)cc1OC (configuration not stated) | inactive | 8.82 |
| CCNC(=S)NNC(=O)c1ccc(=O)n(Cc2ccccc2)c1 | inactive | 8.31 |
| COc1cccc(NC(=O)c2ccc3nc(C)sc3c2)c1 | inactive | 0.275 |
| COc1ccc(CN2C(=O)c3cccnc3C2=O)cc1S(=O)(=O)NC(C)C | inactive |  |
| COc1cccc(NC(=O)C2C3C=CC4(O3)C2C(=O)N(CCCN2CCCC(C)C2)C4C(=O)NC2CCCCC2C)c1 (configuration not stated) | inactive | -4.5 |
| COc1cc(C(=O)Nc2cc(-c3cn4cccnc4n3)ccc2C)cc(OC)c1OC | inactive | -3.97 |
| CCOc1cc(/C=N/NC(=O)c2ccccn2)ccc1OC(=O)c1ccc(F)cc1 | inactive | 5.41 |
| CCc1c(C(C)S(=O)(=O)c2ccc(C)cc2)[nH]c(=O)n1-c1ccc(C)cc1 (configuration not stated) | 29.1 µM (active) | -0.34 |
| COc1ccc(Cn2nnc3c(=O)[nH]c(C4CCN(S(=O)(=O)c5ccc(C)cc5)CC4)nc32)cc1 | 13 µM (active) | -52.1 |
| CC(C)(CNS(=O)(=O)c1ccc(F)cc1)CNS(=O)(=O)c1ccc(F)cc1 | inactive | 6.92 |
| Cc1ccnc(NC(=O)CCC(=O)N(CC(=O)NCc2ccccc2)Cc2ccccc2)c1 | inactive | 14.2 |
| Cc1ccc(N(CC(=O)NC2CCCCC2C)S(=O)(=O)c2c(C)noc2C)cc1 (configuration not stated) | inactive | 1.18 |
| C[C@H]1CC[C@@]2(O[C@@H](CCO)C[C@@H](O)[C@@H]2O)O1 | inactive | 10.3 |

| SMILES | Potency | cell number change [%] |
| --- | --- | --- |
| COc1ccc(NC(=O)CCN2CCCC(C)C2)cc1 (configuration not stated) | inactive | 17 |
| CN(C)c1nc(NCc2ccccc2)nc(N/N=C/c2ccccc2F)n1 | 23.1 µM (active) |  |
| COc1ccc(NC(=O)Nc2ccc(C(=O)N3CCOCC3)cc2)cc1OC | inactive | -17.3 |
| Cn1c2ccccc2c2nnc(SCC(=O)NC3CC3)nc21 | inactive | -0.952 |
| O=C(Nc1cccc(C(F)(F)F)c1)c1cccnc1N1CCN(CCO)CC1 | inactive |  |
| Cc1[nH]c(C)c(S(=O)(=O)N(Cc2ccccc2)C(C)(C)C)c1C(=O)N1CCCC1 | inactive | -27.6 |
| COc1ccc(C2CC(=O)c3sc(NC(C)=O)nc3C2)cc1 (configuration not stated) | inactive | 20.9 |
| Cc1oc(C(=O)O)cc1COc1cccc2ccccc12 | inactive | 16.3 |
| O=S(=O)(NNC(=S)Nc1ccc(S(=O)(=O)Nc2ncccn2)cc1)c1ccc(Br)cc1 | inactive | 4.32 |
| Cc1ccc(C(=O)OCC(=O)Nc2ccc3c(c2)OCO3)cc1S(=O)(=O)N1CCOCC1 | inactive | -2.32 |
| COc1ccc(NC(=O)C2CCCN2c2nn3c(=O)cc(C)nc3s2)cc1 (configuration not stated) | inactive | 13.8 |
| COc1cccc2cc(C(=O)NCc3ccccc3Br)c(=O)oc12 | inactive | 1.66 |
| O=C(CC(c1ccccc1)c1ccccc1)NCc1cccnc1 | inactive | -6.85 |
| O=C1NC(=O)N(Cc2ccccc2)C1=O | inactive | -0.926 |
| CCN1CCN(Cc2ccc(NC(=O)c3ccc(C)c(NC(=O)c4cccc5[nH]ccc45)c3)cc2C(F)(F)F)CC1 | inactive | -3.74 |
| Cc1c(C(=O)NCc2ccc3c(c2)OCO3)oc2ccc(S(=O)(=O)N3CCCC3)cc12 | inactive | -21.4 |
| COc1ccccc1NC(=O)c1nc(S(=O)(=O)Cc2ccccc2)ncc1Cl | inactive | -4.72 |
| Cn1ccs/c1=N\C(=O)Nc1cccc(Cl)c1 | inactive | 1.31 |
| Cc1ccccc1S(=O)Cc1ccc(C(=O)NCCCN2CCCCC2)o1 (configuration not stated) | 4.11 µM (active) | -18.3 |
| COc1ccccc1CCC(=O)Nc1cccc(S(=O)(=O)N2CCOCC2)c1 | inactive | 12.7 |
| Cc1cc(C)c(CN2CCC(N3CCC(C(=O)NCC4CCCO4)CC3)CC2)cc1C (configuration not stated) | inactive |  |
| CC(=O)N[C@H](C(=O)N[C@@H](C)C(=O)N[C@H](C#N)CC(=O)O)C(C)C | inactive | 8.31 |
| Clc1ccc(-c2nnc(Sc3nc4ccccc4o3)c3ccccc23)cc1 | inactive | -12.5 |
| CC(Oc1ccccc1)c1nnc(SCC(=O)NC2CC2)n1C (configuration not stated) | inactive | 17.8 |

| SMILES | Potency | cell number change [%] |
| --- | --- | --- |
| CCOC(=O)CN1C(=O)C2(OCCCO2)c2cc(Br)ccc21 | inactive | -7.87 |
| CCc1nnc(NC(=O)C2CC(=O)N(C3CCCC3)C2)s1 (configuration not stated) | inactive | 8.4 |
| CC(C)Nc1nc(NC(C)C)nc(Nn2cnnc2)n1 | inactive | -7.52 |
| O=C(NCc1ccc(F)cc1)c1cc2c(s1)CS(=O)(=O)C2 | inactive | -3.83 |
| O=C1C(=Cc2cccs2)C(=O)c2ccccc21 | 18.4 µM (active) | -7.62 |
| COc1ccc(CNc2nc(S(=O)(=O)c3ccccc3)c(Cl)s2)cc1OC | inactive | -10.4 |
| CC1CCc2cc(F)ccc2N1C(=O)CSc1nnc2c(n1)[nH]c1ccc(F)cc12 (configuration not stated) | inactive | -17.4 |
| COC(=O)/C=C/C(=O)Nc1cccnc1 | inactive | -5.59 |
| CCCCC(C)(O)C/C=C/[C@H]1[C@H](O)CC(=O)[C@@H]1CCCCCCC(=O)OC (some centres not stated) | 23.1 µM (active) | -1.2 |
| CC[n+]1c(/C=C/N(C)c2ccccc2)oc2ccc(F)cc21 | 25.9 µM (active) | 6.99 |
| COc1ccc(OC)c(NC(=O)CCCc2ccccc2)c1 | inactive | 8.01 |
| Clc1cccc(NC2=NCCC2)c1 | 25.9 µM (active) | -7.84 |
| COc1ccc([C@@H]2[C@@H]3C(=O)N(C(C)(C)C)C(=O)[C@@H]3[C@]3(C)C(=O)N(c4ccc(C(F)(F)F)cc4)C(=O)N23)cc1 | inactive | 14.7 |
| COc1cccc(C(=O)N2CCN(C(=O)C3COc4ccccc4O3)CC2)c1 (configuration not stated) | inactive |  |
| CCN(CC)CCNC(=O)c1ccccc1C(=O)c1ncc[nH]1 | inactive | -16.6 |
| CC(C)Cn1c(/C=N/Nc2nc3ccccc3[nH]2)nc2ccccc21 | inactive | -7.46 |
| CC(C)(C)NC(=O)NC(=O)COC(=O)Cn1c(C(F)(F)F)nc2ccccc21 | 5.17 µM (active) | -8.07 |
| O=[N+]([O-])c1cccc(S(=O)(=O)N/N=C\c2ccc3c(c2)OCO3)c1 | inactive | -21.8 |
| CCc1ccccc1N(CC(=O)NCC1CCCO1)C(=O)CCC(=O)Nc1cc(C)on1 (configuration not stated) | 25.9 µM (active) | 7.08 |
| CC(C)Cn1c(CCCNC(=O)c2ccco2)nc2ccccc21 | inactive |  |
| Nc1nonc1-n1nnc(C(=O)N/N=C/c2ccccc2Br)c1CN1CCCC1 | inactive | -1.9 |
| NC(=O)C1CCCN(Cc2ccc3ccccc3c2)C1 (configuration not stated) | inactive | 10.8 |
